Assay results taken from the supplement of paper PMC10981050.
“And” between values parts separate entries of the source, which are not always exact repeats. Equal values may be shown once.

Experiments:
Test in all cases: cell viability relative to vehicle control; higher = less cytotoxic
Settings in all cases: 10 µM
K562 = tested on: K562
Outline: (§1)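 Mutant clones made by CRISPR editing and their isogenic wild-type counterparts, from four leukaemia lines, were exposed to a single 10 µM dose of each library compound for 48 h. The supernatant was then removed and CellTiter-Glo luminescence was read. Viability was reported as percent of the on-plate vehicle control.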

MARIMO = tested on: MARIMO
Outline: as §1

MOLM14 = tested on: MOLM14
Outline: as §1

OCI-AML2 = tested on: OCI-AML2
Outline: as §1

SMILES	cell viability (K562; SRSF2 genotype: SRSF2 P95H/wt)	cell viability (K562; SRSF2 genotype: SRSF2 wt/wt)	cell viability (MARIMO; SRSF2 genotype: SRSF2 P95H/wt)	cell viability (MARIMO; SRSF2 genotype: SRSF2 wt/wt)	cell viability (MOLM14; SRSF2 genotype: SRSF2 P95H/wt)	cell viability (MOLM14; SRSF2 genotype: SRSF2 wt/wt)	cell viability (OCI-AML2; SRSF2 genotype: P95H/wt)	cell viability (OCI-AML2; SRSF2 genotype: wt/wt)
CCC[S+]([O-])c1ccc2[nH]c(NC(=O)OC)nc2c1 (centres undefined) [Albendazole Oxide (Ricobendazole)]	88.8% and 83.5%	80.6%	85.7%	88%	88.2%	95.4%	87.8%	95.5%
CC(O)COCC1OC2OC3C(COCC(C)O)OC(OC4C(COCC(C)O)OC(OC5C(COCC(C)O)OC(OC6C(COCC(C)O)OC(OC7C(COCC(C)O)OC(OC8C(COCC(C)O)OC(OC1C(O)C2O)C(O)C8O)C(O)C7O)C(O)C6O)C(O)C5O)C(O)C4O)C(O)C3O (centres undefined)	100% and 108%	109%	105%	112%	106%	108%	108%	95.8%
COC(c1ccccc1)(c1ccccc1)[C@H](Oc1nc(C)cc(C)n1)C(=O)O [Ambrisentan]	103% and 96.5%	98.8%	95.2%	109%	102%	103%	102%	105%
